Test [1] deals with rat CYP2C13, Cyp2c13 (gene 171521) (UniProt P20814). Nature of the test: NVS_ADME_rCYP2C13: NovaScreen (NVS) CYP450-related Enzyme Activity (ADME) Assay for rat CYP2C13 (AID 2283121). A digest of the protocol:
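Inhibition is read as decreased fluorescent product formation, referenced to acetonitrile vehicle. Cell-free recombinant rat Cyp2c13 reaction ran 0.75 hour; compounds first at 10 uM in duplicate, then concentration series for actives.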

The target in test [2] is human Acetylcholinesterase (AChE), ACHE (gene 43) (UniProt P22303). The experiment in a line: NVS_ENZ_hAChE: NovaScreen (NVS) Enzymatic Assay for human Acetylcholinesterase (AChE) (AID 2283129). A digest of the protocol: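 Actives from a duplicate single-point screen (25 uM) were followed up in concentration series. Enzyme activity read by absorbance (colorimetric) 0.33 hour after dosing, cell-free, normalized to DMSO, with loss of signal scored.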
human Acetylcholinesterase (AChE), ACHE (gene 43), sequence (P22303 whole entry, looked up): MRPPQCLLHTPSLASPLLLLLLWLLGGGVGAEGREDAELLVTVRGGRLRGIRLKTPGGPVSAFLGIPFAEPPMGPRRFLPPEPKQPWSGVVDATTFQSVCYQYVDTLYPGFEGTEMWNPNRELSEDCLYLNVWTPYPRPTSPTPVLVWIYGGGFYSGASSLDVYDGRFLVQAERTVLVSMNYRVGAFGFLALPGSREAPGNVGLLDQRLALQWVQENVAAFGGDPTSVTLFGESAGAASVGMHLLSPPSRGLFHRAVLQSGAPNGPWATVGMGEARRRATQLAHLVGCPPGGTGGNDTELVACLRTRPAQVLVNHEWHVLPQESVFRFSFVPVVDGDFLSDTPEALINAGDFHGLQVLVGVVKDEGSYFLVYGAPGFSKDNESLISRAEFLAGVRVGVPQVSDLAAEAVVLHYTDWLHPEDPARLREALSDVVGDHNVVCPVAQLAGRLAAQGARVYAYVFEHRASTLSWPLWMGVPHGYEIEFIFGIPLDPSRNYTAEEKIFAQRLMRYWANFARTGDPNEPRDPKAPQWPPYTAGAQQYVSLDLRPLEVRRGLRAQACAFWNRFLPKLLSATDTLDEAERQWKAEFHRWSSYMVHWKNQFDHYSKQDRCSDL

Test [3] relates to rat CYP2C6, gene 293989. The experiment in a line: NVS_ADME_rCYP2C6: NovaScreen (NVS) CYP450-related Enzyme Activity (ADME) Assay for rat CYP2C6 (AID 2283120). A digest of the protocol:
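Compounds first tested in duplicate at 10 uM, hits (e.g. 30% inhibition) re-run in singleton dose series to a 20 uM top concentration. Enzyme activity of recombinant rat CYP2C6 measured via fluorescent substrate turnover after 1 h; acetonitrile baseline.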

In test [4] the target is human Caspase 10 (CASP10), CASP10 (gene 843) (UniProt Q92851). Nature of the test: NVS_ENZ_hCASP10: NovaScreen (NVS) Enzymatic Assay for human Caspase 10 (CASP10) (AID 2283133). Summed up: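 Fluorescence-intensity enzyme read-out of E. coli-expressed CASP10 activity, 1 h after compound. Single-point duplicates at 25 uM preceded concentration-response testing (top 50 uM) of hits; inhibition expressed as signal loss versus DMSO.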
human Caspase 10 (CASP10), CASP10 (gene 843), sequence (Q92851 whole entry, looked up): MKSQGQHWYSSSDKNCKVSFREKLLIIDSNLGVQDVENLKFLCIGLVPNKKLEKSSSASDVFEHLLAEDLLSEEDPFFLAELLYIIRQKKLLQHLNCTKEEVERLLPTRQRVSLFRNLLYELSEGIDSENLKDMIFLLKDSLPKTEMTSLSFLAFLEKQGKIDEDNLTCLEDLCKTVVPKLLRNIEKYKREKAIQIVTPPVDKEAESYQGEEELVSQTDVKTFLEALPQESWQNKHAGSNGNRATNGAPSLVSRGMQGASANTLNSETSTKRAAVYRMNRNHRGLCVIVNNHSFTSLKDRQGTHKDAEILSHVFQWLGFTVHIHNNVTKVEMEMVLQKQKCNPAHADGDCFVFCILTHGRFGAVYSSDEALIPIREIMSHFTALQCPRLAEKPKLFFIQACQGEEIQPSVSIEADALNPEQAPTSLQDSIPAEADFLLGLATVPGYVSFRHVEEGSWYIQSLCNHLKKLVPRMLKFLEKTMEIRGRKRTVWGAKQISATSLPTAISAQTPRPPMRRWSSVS

In test [5] the target is human Caspase 2 (CASP2), CASP2 (gene 835) (UniProt P42575). Nature of the test: NVS_ENZ_hCASP2: NovaScreen (NVS) Enzymatic Assay for human Caspase 2 (CASP2) (AID 2283135). A digest of the protocol:
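Single-point duplicate testing at 25 uM preceded concentration series topping at 50 uM. Activity of the recombinant E. coli-derived protease was followed by fluorescent substrate cleavage 1 h post-dosing, relative to DMSO.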

For test [6], the target named is rat CYP2D1, Cyp2d1 (gene 266684) (UniProt P10633). The experiment in a line: NVS_ADME_rCYP2D1: NovaScreen (NVS) CYP450-related Enzyme Activity (ADME) Assay for rat CYP2D1 (AID 2283122). Summed up: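 Rat CYP2D1 enzyme activity measured by fluorescence intensity in a cell-free format, 0.75 h post-dosing, acetonitrile as negative control. Screening at 10 uM in duplicate, with actives followed in concentration series up to 20 uM.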
rat CYP2D1, Cyp2d1 (gene 266684), sequence (P10633 whole entry, looked up): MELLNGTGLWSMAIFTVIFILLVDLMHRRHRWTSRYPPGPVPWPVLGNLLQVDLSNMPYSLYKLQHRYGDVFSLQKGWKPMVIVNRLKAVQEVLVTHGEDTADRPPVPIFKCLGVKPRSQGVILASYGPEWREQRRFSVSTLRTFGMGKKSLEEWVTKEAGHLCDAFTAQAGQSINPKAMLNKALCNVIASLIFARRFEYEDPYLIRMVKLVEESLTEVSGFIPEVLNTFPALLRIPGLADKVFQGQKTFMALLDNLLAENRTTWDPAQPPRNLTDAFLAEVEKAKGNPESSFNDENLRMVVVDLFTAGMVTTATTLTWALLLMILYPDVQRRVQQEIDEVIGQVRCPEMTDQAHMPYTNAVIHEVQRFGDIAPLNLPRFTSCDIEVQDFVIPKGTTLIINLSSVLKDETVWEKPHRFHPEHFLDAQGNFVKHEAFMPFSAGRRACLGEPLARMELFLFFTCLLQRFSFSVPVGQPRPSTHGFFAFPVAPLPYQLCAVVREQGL

Test [7] addresses Caspase-1 (Homo sapiens) (UniProt P29466). Nature of the test: NVS_ENZ_hCASP1: NovaScreen (NVS) Enzymatic Assay for human Caspase 1 (CASP1) (AID 2283132). A digest of the protocol:
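Compounds were first tested in duplicate at 25 uM, with follow-up concentration series up to 50 uM. The bacterially expressed enzyme was read by fluorescence at 1 h post-dosing. Signal loss versus DMSO baseline indicates reduced enzyme activity.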

Test [8] concerns the target rat CYP2C12, Cyp2c12 (gene 25011) (UniProt P11510). Nature of the test: NVS_ADME_rCYP2C12: NovaScreen (NVS) CYP450-related Enzyme Activity (ADME) Assay for rat CYP2C12 (AID 2283119). Summed up:
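Fluorescent-substrate turnover by recombinant rat CYP2C12, measured at 0.5 h, normalized to acetonitrile vehicle. Chemicals screened first at a single 10 uM concentration in duplicate, with concentration series for actives.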

The target of test [9] is human Acid Phosphatase 1 (ACP1), ACP1 (gene 52) (UniProt P24666). Nature of the test: NVS_ENZ_hACP1: NovaScreen (NVS) Enzymatic Assay for human Acid Phosphatase 1 (ACP1) (AID 2283136). Summed up:
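Cell-free fluorescence read-out of phosphatase activity, substrate and product separated by mobility shift, taken 1.5 h after compound addition; protein produced in Sf9. Single 25 uM duplicate screen, followed by concentration series for actives, scored as signal loss relative to DMSO.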

The source of these data is PubChem BioAssay (EPA / NIEHS).

Each structure is given as a SMILES string. Inconclusive results are not listed. Calls of active or inactive are those of the source. The calls were made as follows: active = hit-call score of the fitted dose curve at least 0.9, where 1 is the maximum; inconclusive = response in the unintended direction; inactive = score below 0.9.

Caspase-1 (Homo sapiens), sequence (P29466 whole entry, looked up): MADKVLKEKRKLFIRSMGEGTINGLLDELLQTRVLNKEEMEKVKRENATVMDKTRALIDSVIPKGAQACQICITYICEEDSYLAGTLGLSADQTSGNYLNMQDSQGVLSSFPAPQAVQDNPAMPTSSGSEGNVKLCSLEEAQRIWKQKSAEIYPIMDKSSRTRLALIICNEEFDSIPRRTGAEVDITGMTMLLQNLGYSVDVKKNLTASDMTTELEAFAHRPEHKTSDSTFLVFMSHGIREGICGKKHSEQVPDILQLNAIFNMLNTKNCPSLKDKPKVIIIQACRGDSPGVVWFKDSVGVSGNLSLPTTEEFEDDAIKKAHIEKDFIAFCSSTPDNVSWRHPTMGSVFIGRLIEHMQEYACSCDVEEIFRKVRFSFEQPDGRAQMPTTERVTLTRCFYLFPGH
rat CYP2C12, Cyp2c12 (gene 25011), sequence (P11510 whole entry, looked up): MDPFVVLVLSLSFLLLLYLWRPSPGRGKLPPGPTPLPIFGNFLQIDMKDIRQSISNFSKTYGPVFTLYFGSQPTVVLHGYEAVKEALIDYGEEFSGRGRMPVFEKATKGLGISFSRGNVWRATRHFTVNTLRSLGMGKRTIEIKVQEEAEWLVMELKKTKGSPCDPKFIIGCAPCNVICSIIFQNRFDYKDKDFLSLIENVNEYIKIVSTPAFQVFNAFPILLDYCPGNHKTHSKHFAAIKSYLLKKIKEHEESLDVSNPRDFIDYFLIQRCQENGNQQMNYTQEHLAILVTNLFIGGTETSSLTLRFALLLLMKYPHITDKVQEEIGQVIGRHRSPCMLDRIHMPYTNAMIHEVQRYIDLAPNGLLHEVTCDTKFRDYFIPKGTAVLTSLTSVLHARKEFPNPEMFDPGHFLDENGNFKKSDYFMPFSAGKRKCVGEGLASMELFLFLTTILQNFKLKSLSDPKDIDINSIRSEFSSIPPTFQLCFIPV
rat CYP2C13, Cyp2c13 (gene 171521), sequence (P20814 whole entry, looked up): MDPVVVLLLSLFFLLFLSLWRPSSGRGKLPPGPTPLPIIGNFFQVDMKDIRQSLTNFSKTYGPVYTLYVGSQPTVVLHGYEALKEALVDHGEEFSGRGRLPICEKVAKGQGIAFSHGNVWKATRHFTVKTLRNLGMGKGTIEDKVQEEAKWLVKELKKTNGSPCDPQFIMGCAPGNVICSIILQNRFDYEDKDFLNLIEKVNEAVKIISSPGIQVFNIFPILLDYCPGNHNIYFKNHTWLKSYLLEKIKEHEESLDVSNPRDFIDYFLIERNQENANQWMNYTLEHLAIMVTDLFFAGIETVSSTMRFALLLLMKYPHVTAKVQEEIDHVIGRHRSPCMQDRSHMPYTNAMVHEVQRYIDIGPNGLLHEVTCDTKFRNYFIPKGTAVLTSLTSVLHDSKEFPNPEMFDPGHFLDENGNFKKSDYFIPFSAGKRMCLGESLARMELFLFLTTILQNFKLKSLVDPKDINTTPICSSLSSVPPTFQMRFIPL
human Caspase 2 (CASP2), CASP2 (gene 835), sequence (P42575 whole entry, looked up): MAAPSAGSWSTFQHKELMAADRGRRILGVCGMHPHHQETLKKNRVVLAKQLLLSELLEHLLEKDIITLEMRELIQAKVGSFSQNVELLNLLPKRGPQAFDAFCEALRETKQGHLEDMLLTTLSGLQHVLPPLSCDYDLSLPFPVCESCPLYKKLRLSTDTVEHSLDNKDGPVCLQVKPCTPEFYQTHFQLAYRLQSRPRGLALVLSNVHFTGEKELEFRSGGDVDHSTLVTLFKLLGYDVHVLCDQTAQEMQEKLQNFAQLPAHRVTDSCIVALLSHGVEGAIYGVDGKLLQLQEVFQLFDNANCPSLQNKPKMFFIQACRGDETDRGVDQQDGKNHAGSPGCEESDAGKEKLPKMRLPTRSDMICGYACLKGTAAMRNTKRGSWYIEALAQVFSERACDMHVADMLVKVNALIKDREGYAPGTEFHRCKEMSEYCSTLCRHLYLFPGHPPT
human Acid Phosphatase 1 (ACP1), ACP1 (gene 52), sequence (P24666 whole entry, looked up): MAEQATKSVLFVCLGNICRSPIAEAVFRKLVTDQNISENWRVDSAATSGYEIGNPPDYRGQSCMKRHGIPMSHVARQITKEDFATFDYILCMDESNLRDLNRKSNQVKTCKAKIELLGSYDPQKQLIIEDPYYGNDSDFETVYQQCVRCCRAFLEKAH

For the compound `CC(C)=CC1C(C(=O)OCN2C(=O)C3=C(CCCC3)C2=O)C1(C)C` (stereo not drawn), the AC50 in test [1] was 8.97 µM (active).
As for `CNC(=O)ON=C(C)SC`, the AC50 in test [2] is 25 µM (active).
Consider `C=C(C)[C@H]1Cc2c(ccc3c2O[C@@H]2COc4cc(OC)c(OC)cc4[C@@H]2C3=O)O1`, for which the AC50 in test [1] was 2.26 µM (active).
`CNC(=O)Oc1cccc2c1OC(C)(C)O2`: in test [2], the AC50 was 1.36 µM (active).
For the compound `CC1(C(=O)Nc2ccc(O)c(Cl)c2Cl)CCCCC1`, in test [1], the AC50 was 1.37 µM (active).
Take `CCCSP(=O)(OCC)Oc1ccc(Br)cc1Cl` (stereo not drawn): the half-maximal activity concentration (AC50) in test [3] was 8280 nM (active); in test [1] it was 9.49 µM (active); in [2] it was 7.93 µM (active).
Regarding `O=C(O)c1cc(Oc2ccc(C(F)(F)F)cc2Cl)ccc1[N+](=O)[O-]`, the outcome in test [4] was inactive.
On to `O=c1ccc(=O)[nH][nH]1`, for which the compound was called inactive in [5].
On to `CCC(=O)Nc1ccc(Cl)c(Cl)c1`, for which the figures for the half-maximal activity concentration (AC50) in test [1] and in [6] were 5.42 µM (active) and 5.39 µM (active), respectively. In addition, the result in [2] was inactive.
`CC(C)[C@H](C(=O)O[C@H](C#N)c1cccc(Oc2ccccc2)c1)c1ccc(Cl)cc1`: the compound was called inactive in [7].
For the compound `CCc1cccc(CC)c1N(COC)C(=O)CCl`, the call in [4] was inactive.
Consider `CCOP(=S)(OCC)Oc1ccc([N+](=O)[O-])cc1`, for which the AC50 in test [8] is 6.18 µM (active); in [3], 108 nM (active); in test [1] it was 10 µM (active); in test [6] it was 10 µM (active).
With `CCOP(=S)(OCC)OC(Cl)C(Cl)(Cl)Cl` (stereo not drawn), the AC50 in test [2] was 8.21 µM (active).
As to `O=[N+]([O-])c1cc(C(F)(F)F)c(Cl)c([N+](=O)[O-])c1Nc1ncc(C(F)(F)F)cc1Cl`, the compound was classed as inactive in [8].
For the compound `CC(C1CC1)C(O)(Cn1cncn1)c1ccc(Cl)cc1` (stereo not drawn), the AC50 in [8] is 3.71 µM (active); in test [1], 0.0755 µM (active).
For `COP(=O)(OC)OC(Br)C(Cl)(Cl)Br` (stereo not drawn), the AC50 in [2] was 3.67 µM (active).
For the compound `CCCOCC(=Nc1ccc(Cl)cc1C(F)(F)F)n1ccnc1`, the AC50 in test [8] was 2.46 µM (active); in test [3], 976 nM (active); in test [1], 0.966 µM (active); in test [6], 6.88 µM (active).
On to `S=C1NCCN1`, for which the compound was called inactive in test [8], in test [7], in test [5] and in [9].
With `COc1ccc(C(=CC(=O)N2CCOCC2)c2ccc(Cl)cc2)cc1OC`, the AC50 in test [3] is 3980 nM (active).
As to `CC(=NC#N)N(C)Cc1ccc(Cl)nc1`, the call in [1] was inactive. In addition, the AC50 in test [2] is 22.4 µM (active).
As to `CSc1nc(NC(C)C)nc(NC(C)C)n1`, the AC50 in [1] is 7.91 µM (active). In addition, the outcome in test [7] was inactive.
As for `CCOP(=S)(OCC)Oc1ccc2c(C)c(Cl)c(=O)oc2c1`, the AC50 in test [8] is 0.799 µM (active); in test [3], 452 nM (active); in test [6] it was 0.854 µM (active).
As to `CNC(=O)ON=C(SC)C(=O)N(C)C`, in [2], the half-maximal activity concentration (AC50) was 12 µM (active).
For `CSC1=N[C@@](C)(c2ccccc2)C(=O)N1Nc1ccccc1`, in [8], the AC50 is 8 µM (active). In addition, the outcome in [6] was inactive.

By AC50 is commonly meant the midpoint of the concentration-response curve, whichever way the signal moves.
